Assay [1] in a line: ATG_E_Box_CIS: Attagene CIS-FACTORIAL HepG2 Assay for human Enhancer Box (E-box) (AID 2282936). The settings on record: HepG2 E-box cis-reporter transcription, actives raise or lower the signal. Put shortly: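 Cells: HepG2 (human liver), transient MRTU transfection. Exposure 24 h. RNA → oligo(dT) RT → PCR → 6-FAM label → HpaI → CE. Activity fitted both directions relative to DMSO.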

Assay [2] can be described thus: ATG_M_61_CIS: Attagene CIS-FACTORIAL HepG2 Assay for M61 Transcription Factor (Internal Marker) (AID 2282937). The following applies: HepG2 Attagene CIS-FACTORIAL M61 internal marker reporter; actives raise or lower the signal. Summed up:
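This endpoint serves as an internal background control within a multiplexed HepG2 cis-reporter panel. Cells are exposed for 24 h; reporter mRNA is amplified, fluorescently labelled and sized by capillary electrophoresis, with DMSO as negative control.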

Assay [3] in a line: ATG_EGR_CIS: Attagene CIS-FACTORIAL HepG2 Assay for human Early Growth Response 1 (EGR1) (AID 2282938). The settings on record: HepG2 Attagene CIS-FACTORIAL EGR reporter mRNA; actives raise or lower the signal. Put shortly: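 HepG2, transient MRTU transfection (cis promoters), 24 h compound. RNA → RT (oligo-dT) → PCR → 6-FAM labelling → HpaI cut → CE fluorescence. Bidirectional fit, DMSO baseline.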

Assay [4] can be described thus: ATG_M_19_CIS: Attagene CIS-FACTORIAL HepG2 Assay for M19 Transcription Factor (Internal Marker) (AID 2282939). The settings on record: HepG2 Attagene CIS-FACTORIAL M19 internal marker reporter; actives raise or lower the signal. Put shortly: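 Readout: fluorescent reporter-transcript fragments by capillary electrophoresis after RT-PCR. Human HepG2 liver cells carried transfected MRTU constructs reporting endogenous transcription-factor activity; exposure 24 h. Gain or loss of signal fitted relative to DMSO.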

Assay [5] can be described thus: ATG_ERE_CIS: Attagene CIS-FACTORIAL HepG2 Assay for Estrogen Response Element (ERE) (AID 2282940). The settings on record: HepG2 ERE cis-reporter, Attagene RNA transcript; actives raise or lower the signal. Put shortly:
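Readout: reporter mRNA induction by RT-PCR, FAM-labelled primer extension, HpaI digestion and capillary electrophoresis, 24 h after dosing transfected HepG2 cells. Endogenous transcription factors act on cis-element-regulated reporters. Gain or loss fitted against DMSO.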

A short description of assay [6]: ATG_Ets_CIS: Attagene CIS-FACTORIAL HepG2 Assay for human Erythroblast Transformation Specific (ETS) (AID 2282941). The settings on record: HepG2 ETS cis-reporter transcription, actives raise or lower the signal. Put shortly: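 After transient cis-reporter transfection, HepG2 cells receive test chemical for 24 h. Reporter mRNA levels, measured by RT-PCR and capillary electrophoresis fluorescence, are analysed bidirectionally relative to the DMSO baseline.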

In assay [7] the target is Hepatocyte nuclear factor 3-beta (Homo sapiens) (UniProt Q9Y261). As to the kind of experiment: ATG_FoxA2_CIS: Attagene CIS-FACTORIAL HepG2 Assay for human Forkhead box A2 (FOXA2) (AID 2282942). The settings on record: HepG2 cis-reporter transcription factor activity, 24 h; actives raise or lower the signal. Put shortly:
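Cells: HepG2, transient multiplex reporter transfection. Exposure 24 h. Detection: reporter-specific RT-PCR, fluorescent labelling, restriction digest, capillary electrophoresis. Analysis: bidirectional curve fit, DMSO as negative control.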

Assay [8] is described as follows: ATG_FoxO_CIS: Attagene CIS-FACTORIAL HepG2 Assay for human Forkhead box O (FoxO) (AID 2282943). The following applies: HepG2 Attagene cis-reporter, FoxO element, mRNA; actives raise or lower the signal. Put shortly:
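Endogenous transcription factor activity read from multiplexed cis-promoter reporter transcripts in transiently transfected HepG2, 24 h after dosing. Reporter RNA measured via RT-PCR plus capillary electrophoresis of FAM-labeled products; gain or loss relative to DMSO.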

A short description of assay [9]: ATG_GATA_CIS: Attagene CIS-FACTORIAL HepG2 Assay for human GATA Binding Protein (AID 2282944). The settings on record: HepG2 GATA cis-element reporter, Attagene multiplex mRNA; actives raise or lower the signal. Summed up:
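Read-out: fluorescent reporter mRNA fragments resolved by capillary electrophoresis after RT-PCR. Human liver HepG2 cells carried transiently transfected cis-regulated reporter constructs; chemicals incubated 24 h; gain or loss of signal fitted relative to DMSO.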

Assay [10] in a line: ATG_GLI_CIS: Attagene CIS-FACTORIAL HepG2 Assay for human Zinc Finger Protein GLI1 (AID 2282945). The settings on record: HepG2, Attagene cis-factorial reporter mRNA, GLI element; actives raise or lower the signal. Put shortly:
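Bidirectional curve fits relative to DMSO, using reporter mRNA levels from RT-PCR plus capillary electrophoresis. Cells were HepG2 transiently carrying cis-regulated reporter constructs, harvested 24 h after dosing.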

Assay [11] in a line: ATG_GRE_CIS: Attagene CIS-FACTORIAL HepG2 Assay for human Glucocorticoid Response Elements (GRE) (AID 2282947). The settings on record: HepG2 GRE cis-reporter, Attagene multiplex mRNA; actives raise or lower the signal. Put shortly: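 Transient MRTU transfection of human HepG2 liver cells; cis-regulated reporters report endogenous factors. 24 h dosing → RNA isolation → RT-PCR → 6-FAM primer extension → HpaI cut → CE fragment analysis. Bidirectional fit, DMSO negative control.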

The nature of assay [12]: ATG_ISRE_CIS: Attagene CIS-FACTORIAL HepG2 Assay for human Interferon Regulatory Factor 1 (IRF1) binding to an Interferon-Stimulated Response Element (ISRE) (AID 2282948). The following applies: HepG2 ISRE cis-reporter (Attagene), mRNA transcription readout; actives raise or lower the signal. Put shortly:
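Quantitation relies on labelled RT-PCR fragments separated by capillary electrophoresis. Human HepG2 cells bearing cis-promoter reporter constructs were treated 24 h; DMSO served as baseline for bidirectional fitting.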

Assay [13] is described as follows: ATG_M_32_CIS: Attagene CIS-FACTORIAL HepG2 Assay for M32 Transcription Factor (Internal Marker) (AID 2282949).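 Also: background control marker of the multiplexed CIS panel rather than a real target.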 The following applies: HepG2 Attagene cis-factorial M32 reporter, mRNA; actives raise or lower the signal. Summed up:
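Fluorescent capillary electrophoresis peaks of HpaI-digested, FAM-labelled RT-PCR reporter products give the signal. Source: transiently transfected human liver HepG2 cells, 24 h after chemical dosing; bidirectional fitting against DMSO.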

Assay [14] can be described thus: ATG_M_06_CIS: Attagene CIS-FACTORIAL HepG2 Assay for M06 Transcription Factor (Internal Marker) (AID 2282950). The settings on record: HepG2 Attagene CIS-FACTORIAL M06 internal marker reporter; actives raise or lower the signal. Summed up:
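Terse: HepG2, transient MRTU transfection (FuGene 6), 24 h dosing; total RNA, oligo(dT) RT, PCR, FAM label, HpaI cut, capillary electrophoresis; bidirectional fit vs DMSO baseline; background-control endpoint.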

Assay [15] has as its target Hypoxia-inducible factor 1-alpha (Homo sapiens) (UniProt Q16665). As to the kind of experiment: ATG_HIF1a_CIS: Attagene CIS-FACTORIAL HepG2 Assay for human Hypoxia Inducible Factor 1 (HIF1A) (AID 2282951). The settings on record: HepG2 Attagene cis-factorial HIF1a reporter transcription; actives raise or lower the signal. Put shortly:
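HepG2, transient cis-reporter library, 24 h dosing. RNA → RT (oligo dT) → PCR → 6-FAM primer extension → HpaI → CE. Bidirectional curve fit vs DMSO.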

Assay [16] addresses Hepatocyte nuclear factor 6 (Homo sapiens) (UniProt Q9UBC0). As to the kind of experiment: ATG_HNF6_CIS: Attagene CIS-FACTORIAL HepG2 Assay for human Hepatocyte Nuclear Factor 6 (HNF6) (AID 2282952). The following applies: HepG2 Attagene cis-factorial HNF6 reporter transcription; actives raise or lower the signal. Put shortly:
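HepG2 cells transiently transfected with cis-element-driven multiplexed reporter units measuring endogenous transcription factor activity. After 24 h exposure, reporter mRNA quantified by RT-PCR, FAM-labelled fragments and capillary electrophoresis; bidirectional fitting versus DMSO.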

For assay [17], the target named is Heat shock factor protein 1 (Homo sapiens) (UniProt Q00613). As to the kind of experiment: ATG_HSE_CIS: Attagene CIS-FACTORIAL HepG2 Assay for human Heat Shock Transcription Factor 1 (HSE) (AID 2282953). The settings on record: HepG2 HSE cis-reporter, Attagene RNA transcription; actives raise or lower the signal. Summed up: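 Read-out: fluorescence of reporter-specific RT-PCR fragments separated by capillary electrophoresis. HepG2 carrying transfected cis-element reporter units; 24 h dosing; activity fitted in both directions relative to DMSO baseline.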

A short description of assay [18]: ATG_MRE_CIS: Attagene CIS-FACTORIAL HepG2 Assay for human Metal Responsive Element (MRE) (AID 2282954). The following applies: HepG2 MRE cis-reporter transcription, Attagene multiplex; actives raise or lower the signal. Put shortly:
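Transient MRTU transfection of HepG2 (FuGene 6); 24 h dosing; total RNA → oligo(dT) RT, PCR, 6-FAM primer extension, HpaI cut, CE. Bidirectional fit vs DMSO.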

Assay [19] addresses Bile acid receptor (Homo sapiens) (UniProt Q96RI1). As to the kind of experiment: ATG_IR1_CIS: Attagene CIS-FACTORIAL HepG2 Assay for human Nuclear Receptor Subfamily 1 Group H Member 4 (NR1H4), IR1 submotif (AID 2282946). The following applies: IR1 reporter transcription, actives raise or lower the signal. Summed up:
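Cells (human HepG2) carry transiently transfected cis-promoter reporter transcription units. Compounds are incubated 24 h, total RNA is reverse-transcribed and amplified, and labelled fragments are resolved by capillary electrophoresis. Curves use DMSO as baseline.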

The nature of assay [20]: ATG_PBREM_CIS: Attagene CIS-FACTORIAL HepG2 Assay for human Phenobarbital-responsive Enhancer Module (PBREM) (AID 2282955). The following applies: HepG2 PBREM cis-reporter, Attagene multiplexed transcription; actives raise or lower the signal. Put shortly: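 HepG2, transient MRTU transfection, 24 h dosing; RNA → oligo(dT) RT → PCR → 6-FAM extension → HpaI → CE. Bidirectional fit vs DMSO.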

Active and inactive are the calls of the source. The calls were made as follows: active = hit-call score of the fitted dose curve at least 0.9, where 1 is the maximum; inactive = score below 0.9.

Sequence of Hepatocyte nuclear factor 3-beta (Homo sapiens) (Q9Y261 whole entry, looked up): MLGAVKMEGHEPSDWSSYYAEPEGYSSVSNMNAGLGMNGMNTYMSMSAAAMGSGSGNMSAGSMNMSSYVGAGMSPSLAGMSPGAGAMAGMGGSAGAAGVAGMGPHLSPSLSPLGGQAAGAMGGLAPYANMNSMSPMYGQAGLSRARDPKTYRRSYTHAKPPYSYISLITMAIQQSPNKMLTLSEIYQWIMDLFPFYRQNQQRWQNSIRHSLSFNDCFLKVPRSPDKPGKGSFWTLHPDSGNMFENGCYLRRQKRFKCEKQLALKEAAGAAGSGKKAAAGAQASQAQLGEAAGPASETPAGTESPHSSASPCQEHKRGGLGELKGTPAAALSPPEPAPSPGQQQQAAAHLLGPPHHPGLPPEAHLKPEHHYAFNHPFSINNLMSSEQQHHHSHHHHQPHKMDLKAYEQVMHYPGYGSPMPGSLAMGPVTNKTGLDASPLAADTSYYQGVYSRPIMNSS
Sequence of Hypoxia-inducible factor 1-alpha (Homo sapiens) (Q16665 whole entry, looked up): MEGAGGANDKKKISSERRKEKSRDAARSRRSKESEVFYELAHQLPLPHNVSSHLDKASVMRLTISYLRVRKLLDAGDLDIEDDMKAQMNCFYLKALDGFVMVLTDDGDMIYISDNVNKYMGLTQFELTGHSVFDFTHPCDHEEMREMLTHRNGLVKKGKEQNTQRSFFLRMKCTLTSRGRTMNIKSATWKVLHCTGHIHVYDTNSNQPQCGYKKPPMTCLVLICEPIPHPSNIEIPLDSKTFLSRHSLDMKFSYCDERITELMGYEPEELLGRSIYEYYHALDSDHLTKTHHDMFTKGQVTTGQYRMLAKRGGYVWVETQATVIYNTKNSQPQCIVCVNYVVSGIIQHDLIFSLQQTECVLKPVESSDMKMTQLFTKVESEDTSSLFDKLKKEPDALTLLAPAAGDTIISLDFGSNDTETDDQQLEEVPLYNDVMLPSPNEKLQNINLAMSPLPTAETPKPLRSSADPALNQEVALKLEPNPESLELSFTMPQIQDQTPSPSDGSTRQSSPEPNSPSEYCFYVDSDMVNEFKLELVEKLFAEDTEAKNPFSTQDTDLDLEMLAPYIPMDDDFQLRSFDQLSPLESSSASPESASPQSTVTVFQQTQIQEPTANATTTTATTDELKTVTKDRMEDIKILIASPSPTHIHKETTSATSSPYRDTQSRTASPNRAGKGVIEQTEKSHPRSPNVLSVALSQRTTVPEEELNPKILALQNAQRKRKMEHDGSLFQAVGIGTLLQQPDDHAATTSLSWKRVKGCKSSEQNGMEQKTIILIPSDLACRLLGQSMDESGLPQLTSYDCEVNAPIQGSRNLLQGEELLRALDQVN
Sequence of Heat shock factor protein 1 (Homo sapiens) (Q00613 whole entry, looked up, the tested form may be a part): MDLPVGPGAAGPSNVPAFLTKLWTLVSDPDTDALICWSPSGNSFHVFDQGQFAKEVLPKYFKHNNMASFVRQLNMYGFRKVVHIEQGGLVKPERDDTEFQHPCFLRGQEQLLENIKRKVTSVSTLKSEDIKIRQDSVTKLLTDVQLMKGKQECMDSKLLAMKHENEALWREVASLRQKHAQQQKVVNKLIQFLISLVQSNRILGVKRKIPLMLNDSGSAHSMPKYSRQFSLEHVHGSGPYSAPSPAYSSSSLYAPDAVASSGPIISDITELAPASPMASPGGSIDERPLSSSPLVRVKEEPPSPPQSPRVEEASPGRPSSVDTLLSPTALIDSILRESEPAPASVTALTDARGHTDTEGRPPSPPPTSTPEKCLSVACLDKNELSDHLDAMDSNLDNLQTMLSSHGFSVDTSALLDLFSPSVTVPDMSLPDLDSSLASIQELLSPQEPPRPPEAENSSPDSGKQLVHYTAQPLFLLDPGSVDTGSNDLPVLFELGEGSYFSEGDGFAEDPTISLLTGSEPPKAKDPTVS
Sequence of Hepatocyte nuclear factor 6 (Homo sapiens) (Q9UBC0 whole entry, looked up, the tested form may be a part): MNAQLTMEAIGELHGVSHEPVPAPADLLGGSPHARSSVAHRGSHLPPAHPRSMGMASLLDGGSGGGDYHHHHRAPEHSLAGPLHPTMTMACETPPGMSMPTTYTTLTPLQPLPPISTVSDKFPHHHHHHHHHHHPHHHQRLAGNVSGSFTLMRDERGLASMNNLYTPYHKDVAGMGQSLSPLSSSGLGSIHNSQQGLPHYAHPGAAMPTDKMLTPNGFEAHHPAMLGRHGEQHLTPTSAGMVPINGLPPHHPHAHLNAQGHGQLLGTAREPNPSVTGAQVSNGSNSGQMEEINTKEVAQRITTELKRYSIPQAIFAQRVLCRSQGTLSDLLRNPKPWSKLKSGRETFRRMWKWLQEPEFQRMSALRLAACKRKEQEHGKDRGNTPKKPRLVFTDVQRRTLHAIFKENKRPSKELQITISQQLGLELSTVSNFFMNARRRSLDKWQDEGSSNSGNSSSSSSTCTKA
Sequence of Bile acid receptor (Homo sapiens) (Q96RI1 whole entry, looked up, the tested form may be a part): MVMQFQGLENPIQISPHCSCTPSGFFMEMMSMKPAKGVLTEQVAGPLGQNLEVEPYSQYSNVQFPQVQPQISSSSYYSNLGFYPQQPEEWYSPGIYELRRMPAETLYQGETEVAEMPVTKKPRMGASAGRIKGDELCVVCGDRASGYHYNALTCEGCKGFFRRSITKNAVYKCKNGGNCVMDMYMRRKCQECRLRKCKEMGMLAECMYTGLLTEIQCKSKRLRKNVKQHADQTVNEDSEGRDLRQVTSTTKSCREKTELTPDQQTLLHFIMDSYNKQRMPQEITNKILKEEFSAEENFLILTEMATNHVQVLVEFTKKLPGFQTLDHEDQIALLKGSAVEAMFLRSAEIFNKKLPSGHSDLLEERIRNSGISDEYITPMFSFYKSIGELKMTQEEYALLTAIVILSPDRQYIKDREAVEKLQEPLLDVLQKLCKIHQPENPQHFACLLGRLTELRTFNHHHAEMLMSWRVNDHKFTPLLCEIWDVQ

The term AC50 denotes the concentration at which the activity in the assay is half-maximal. In the case of `ClC1=C(Cl)[C@]2(Cl)[C@@H]3[C@H]4C[C@H]([C@@H]5O[C@H]45)[C@@H]3[C@@]1(Cl)C2(Cl)Cl`, the outcome in assay [1], in assay [2], in assay [3], in assay [4], in assay [6] and in [7] was inactive. In addition, the result in assay [8], in [9], in [10], in assay [11], in [12] and in [13] was inactive. Besides, the call in [14], in assay [15], in assay [16], in assay [17] and in [18] was inactive. Further, in [5], the AC50 is 0.279 µM (active).

Turning to `CC(c1ccc(O)cc1)(c1ccc(O)cc1)c1ccc(O)cc1`, the AC50 in [1] is 14.7 µM (active); in [3], 12.8 µM (active); in assay [5], 0.0955 µM (active); in assay [19], 11.1 µM (active); in assay [12], 16.1 µM (active); in assay [15], 13.8 µM (active). Moreover, the AC50 in assay [16] is 18.6 µM (active); in assay [18], 13.5 µM (active). Besides, the outcome in assay [2], in [4], in [6], in [7], in assay [8] and in assay [9] was inactive. Also, the molecule was classed as inactive in [10], in assay [11], in assay [13], in [14], in assay [17] and in assay [20].

As to `O=C(NC(=O)c1cc(F)c(F)cc1Cl)Nc1cc(F)ccc1N1CCC(C(=O)O)CC1`, the result in [1], in [2], in assay [3], in [4], in [5] and in [6] was inactive. Also, the result in assay [7], in assay [8], in [9], in [10], in assay [11] and in assay [12] was inactive. In addition, the molecule was called inactive in [13], in assay [14], in assay [15], in assay [16], in assay [17] and in [18].

As to `C=CC(N)=O`, the result in assay [1], in assay [2], in [3], in assay [4], in assay [5] and in assay [6] was inactive. Moreover, the result in [7], in assay [8], in assay [9], in [10], in assay [11] and in assay [12] was inactive. The result in assay [13], in assay [14], in assay [16], in assay [17] and in assay [18] was inactive. The half-maximal activity concentration (AC50) in assay [15] is 26 µM (active).

Consider `Cc1cc2c3c(c1)C(c1ccccc1)=N[C@@H](NC(=O)c1ccncc1)C(=O)N3CC2`, for which the outcome in [1], in assay [2], in [4], in assay [5], in assay [7] and in assay [8] was inactive. The outcome in assay [9], in assay [10], in assay [19], in assay [13], in assay [14] and in assay [16] was inactive. Further, the call in assay [17] was inactive. Also, the concentration at half-maximal activity (AC50) is 42.8 µM (active) in [3]; 153 µM (active) in assay [6]; 102 µM (active) in [12]; 72.4 µM (active) in assay [15]; 77.1 µM (active) in assay [18]; 3.47 µM (active) in assay [20].
